Assay results taken from PubChem BioAssay.
Active and inactive are the calls of the source. Unless noted, how the calls were made is not given here.

Assays:
[1] = tested on: XIP peptide (Xip251-270) binding; assay: XIP fragment 251-270 binding compounds – biochemical, small-molecule microarray, fluorescence 635/667 nm, 0.1 µg/mL protein, primary screen (AID 1182); details: fluorescent protein binding, 635 nm, higher = more signal, called active from +8 up or from −8 down
[2] = tested on: XIP peptide (Xip251-270); assay: compounds binding XIP fragment 251-270 – biochemical, small-molecule microarray, fluorescence 635/667 nm, 0.5 µg/mL protein, primary screen (AID 1183); details: fluorescence 635 nm, higher = more signal
[3] = blood-stage malaria parasite viability loss – strain 3D7, DAPI fluorescence, 100 nL, primary screen (AID 1184);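 further: parasites grown inside human red blood cells in medium with human serum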; details: P. falciparum 3D7 growth, 3 d, higher = more signal
[4] = molecular target: Homeobox protein Hox-A13 (Mus musculus) (UniProt Q62424); assay: disruptors of Hoxa13 oligonucleotide interaction – biochemical, fluorescence polarization, labeled oligonucleotide, primary screen (AID 1185); details: Hoxa13:DNA binding, 15 min, higher = more signal, called active from +8 up or from −8 down
Sequence of Homeobox protein Hox-A13 (Mus musculus) (Q62424 whole entry, looked up): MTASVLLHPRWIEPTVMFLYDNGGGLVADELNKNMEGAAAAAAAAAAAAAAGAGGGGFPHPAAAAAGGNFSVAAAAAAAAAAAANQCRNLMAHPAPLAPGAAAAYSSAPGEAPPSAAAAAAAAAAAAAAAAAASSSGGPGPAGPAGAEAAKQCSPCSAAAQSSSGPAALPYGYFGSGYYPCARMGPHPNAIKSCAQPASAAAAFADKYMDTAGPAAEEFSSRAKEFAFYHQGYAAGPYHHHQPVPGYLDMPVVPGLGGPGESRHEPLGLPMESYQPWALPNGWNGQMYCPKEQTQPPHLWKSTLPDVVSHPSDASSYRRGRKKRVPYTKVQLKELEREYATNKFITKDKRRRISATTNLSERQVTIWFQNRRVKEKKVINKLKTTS

[5] = blockers of DNA damage checkpoint Chk1 activation – imaging, HeLa, hydroxyurea, phospho-Chk1 antibody, percent positive cells, primary screen (AID 1186); details: hydroxyurea-induced phospho-Chk1 immunofluorescence imaging, higher = more signal
[6] = blockers of DNA damage checkpoint Chk1 activation – imaging, HeLa, hydroxyurea, phospho-Chk1 nuclear intensity, primary screen (AID 1187); details: hydroxyurea-induced phospho-Chk1 immunofluorescence imaging, higher = more signal

Row | Structure (SMILES) | composite z-score [1] | composite z-score [2] | z-score [3] | z-score [4] | z-score [5] | z-score [6]
1 | CCOC(=O)C[C@H]1[C@H](OC(=O)c2ccc(C(=O)c3ccccc3)cc2)[C@@H](NC(=O)Cc2ccc(OC)cc2)c2cc(OCCCO)ccc2N1C(=O)c1ccc2ccccc2n1 | 0.845 (inactive) | 0.172 | -0.129 | -1.9 (inactive) | 0.112 (inactive) | -0.189 (inactive)
2 | O=C(NCc1ccccc1)[C@@H]1c2ccccc2C(=O)N(C2Cc3ccccc3C2)[C@H]1c1ccc(CO)cc1 | 0.72 (inactive) | 0.731 | -0.276 | -2.13 (inactive) | 0.26 (inactive) | -0.16 (inactive)
3 | O=C1C2C=CC(C(O)c3cc(C(F)(F)F)cc(C(F)(F)F)c3)N(Nc3ccccc3)C2C(=O)N1c1ccccc1 (configuration not stated) | 0.926 (inactive) | 0.197 | 0.0018 | -2.82 (inactive) | 0.0811 (inactive) | -0.017 (inactive)
4 | COc1ccc([Si](C)(C)[C@@H]2[C@@H](CCn3cc(CCO)nn3)O[C@]3(C(=O)N(Cc4cccc(N5C(=O)c6cccc7cccc5c67)c4)c4ccccc43)[C@H]2C)cc1 | 1.49 (inactive) | 0.589 | -2.81 | -2.66 (inactive) | -0.953 (inactive) | -0.813 (inactive)
5 | CN(C)C(=O)[C@]1(Cc2ccccc2)N=C(c2ccc(OCCCO)cc2)O[C@@H]1c1ccccc1N=[N+]=[N-] | 0.79 (inactive) | 0.708 | -2.31 | -5.85 (inactive) | -0.366 (inactive) | -0.903 (inactive)
6 | COc1ccc([C@H]2C[C@H]3C(I)=C[C@@H]2C(=O)[C@]32CO2)cc1 | -0.344 (inactive) | 0.68 | 0.456 | -1.41 (inactive) | 0.125 (inactive) | -0.217 (inactive)
7 | O=C1O[C@@H](c2ccccc2)[C@@H](c2ccccc2)N2[C@@H](c3ccc(OCCO)cc3)[C@]3(C(=O)Nc4ccc(C#CCCO)cc43)[C@@H](C(=O)NC[C@H](O)c3ccccc3)[C@H]12 | 0.0796 (inactive) | 0.822 | -0.271 | -3.67 (inactive) | -0.174 (inactive) | -0.317 (inactive)
8 | CC(C)[Si](C#CCCCC#N)(Oc1ccccc1Br)C(C)C | 0.983 (inactive) | -0.0206 | 0.306 | -1.08 (inactive) | 0.365 (inactive) | 0.0882 (inactive)
9 | COC(=O)C[C@H]1O[C@@H](CCc2ccccc2)[C@@H](C)[C@@H]1[Si](C)(C)c1ccc(OC)cc1 | -0.633 (inactive) | -0.919 | -1.63 | -4.56 (inactive) | 0.0465 (inactive) | 0.33 (inactive)
10 | CCCNC(=O)[C@@H]1c2ccccc2C(=O)N(Cc2ccccc2OC)[C@H]1c1ccc(CO)cc1 | 0.273 (inactive) | 0.85 | -1.54 | -3.2 (inactive) | -0.175 (inactive) | -0.0848 (inactive)
11 | C=CCNC(=O)[C@H]1[C@@H]2C(=O)O[C@@H](c3ccccc3)[C@@H](c3ccccc3)N2[C@@H](c2ccc(O)cc2)[C@]12C(=O)Nc1ccc(C#CCCO)cc12 | -0.0879 (inactive) | -0.227 | 0.093 | -4.04 (inactive) | -0.266 (inactive) | -0.136 (inactive)
12 | CC(C)Cc1ccc(CN2CC[C@@H](N)C2)cc1 | 0.773 (inactive) | -0.0255 | -0.423 | -0.811 (inactive) | -0.939 (inactive) | -0.735 (inactive)
13 | CCOc1ccc(N2C(=O)CSC2c2cccc([N+](=O)[O-])c2)cc1 (configuration not stated) | 0.115 (inactive) | 0.193 | 0.268 | -0.0449 (inactive) | -0.139 (inactive) | -0.0398 (inactive)
14 | C=CCC(OC(C)=O)[C@@H]1[C@@H](N(Cc2cc3ccccc3o2)C(=O)Cc2ccc(OC)cc2)c2cc(OCCCO)ccc2N1C(=O)c1ccc2ccccc2c1 (some centres not stated) | 0.0999 (inactive) | 0.167 | -2.47 | -1.6 (inactive) | 0.556 (inactive) | 0.877 (inactive)
15 | COc1cc(OC)c(C(O)C2C=CC3C(=O)NC(=O)C3N2Nc2ccccn2)cc1Br (configuration not stated) | 0.654 (inactive) | 0.448 | 0.776 | -1.28 (inactive) | -0.143 (inactive) | -0.266 (inactive)
16 | COc1ccccc1CN1C(=O)c2ccccc2[C@@H](C(=O)NCc2ccccc2)[C@@H]1c1ccc(CO)cc1 | 0.737 (inactive) | 0.785 | -1.45 | -1.22 (inactive) | -0.295 (inactive) | -0.0433 (inactive)
17 | CC(C)[Si](C#C[Si](C(C)C)(C(C)C)C(C)C)(O[C@H](C)c1cn(Cc2ccccc2)nn1)C(C)C | -0.0845 (inactive) | 0.0972 | 1.59 | -0.236 (inactive) | -0.175 (inactive) | -0.288 (inactive)
